# Laboratory results from PMC7862700, “An all-to-all approach to the identification of sequence-specific readers for epigenetic DNA modifications on cytosine”.
# Key:
# Assay in all cases: DAPPL (digital affinity profiling via proximity ligation, sequencing); 10 mM Tris-HCl pH 7.5, 50 mM NaCl, 1 mM DTT, 4% glycerol, room temperature, 30 min; GST-TFs on glutathione beads, 16-mer random dsDNA library, 0.1% formaldehyde crosslink after washing; high values mean tight binding
# FLI1 = molecular target: T1, FLI1 (Homo sapiens, UniProt Q01543 1-452); conditions: protein: recombinant; tags: N-terminal GST; dsDNA, one strand shown
# T1 sequence: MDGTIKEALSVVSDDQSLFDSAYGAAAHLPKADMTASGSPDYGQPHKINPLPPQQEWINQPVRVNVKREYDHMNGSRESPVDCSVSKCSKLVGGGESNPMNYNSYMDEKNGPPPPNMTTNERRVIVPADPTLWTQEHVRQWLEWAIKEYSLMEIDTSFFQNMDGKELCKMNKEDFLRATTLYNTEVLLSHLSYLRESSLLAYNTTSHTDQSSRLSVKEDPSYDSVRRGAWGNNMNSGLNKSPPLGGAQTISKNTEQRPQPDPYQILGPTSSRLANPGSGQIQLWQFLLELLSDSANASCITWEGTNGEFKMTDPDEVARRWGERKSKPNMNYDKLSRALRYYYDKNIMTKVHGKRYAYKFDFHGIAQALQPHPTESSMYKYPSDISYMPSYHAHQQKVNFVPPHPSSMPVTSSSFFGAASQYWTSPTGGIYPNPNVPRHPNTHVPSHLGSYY
# Procedure, shortened: (§1)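 Human transcription factors were made in yeast as GST fusions, captured on glutathione beads and barcoded with DNA. With a tag-only sample included, the pool was incubated with 200 nmole of a random double-stranded 16-mer DNA library in Tris/NaCl/DTT/glycerol buffer at room temperature for 30 min, then crosslinked with 0.1% formaldehyde after washing, ligated by proximity, amplified and sequenced. For binding signal, each hexamer's read frequency for a factor is divided by its frequency for the tag-only sample.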
# ELK1 = molecular target: T2, ELK1 (Homo sapiens, UniProt P19419 1-428); conditions: protein: recombinant; tags: N-terminal GST; dsDNA, one strand shown
# T2 sequence: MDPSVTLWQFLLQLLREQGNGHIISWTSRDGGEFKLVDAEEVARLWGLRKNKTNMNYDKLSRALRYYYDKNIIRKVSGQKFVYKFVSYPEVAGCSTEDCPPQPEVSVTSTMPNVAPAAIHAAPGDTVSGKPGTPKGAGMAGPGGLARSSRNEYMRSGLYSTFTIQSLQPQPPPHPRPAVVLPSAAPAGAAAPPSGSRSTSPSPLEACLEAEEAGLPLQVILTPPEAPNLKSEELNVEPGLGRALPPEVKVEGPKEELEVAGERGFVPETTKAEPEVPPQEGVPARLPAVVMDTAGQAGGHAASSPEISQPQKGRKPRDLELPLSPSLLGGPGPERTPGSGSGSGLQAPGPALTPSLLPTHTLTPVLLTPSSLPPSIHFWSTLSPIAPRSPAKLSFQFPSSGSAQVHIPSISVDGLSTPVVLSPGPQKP
# Procedure, shortened: as §1
# GABPA = molecular target: T3, GABPA (Homo sapiens, UniProt Q06546 1-454); conditions: protein: recombinant; tags: N-terminal GST; dsDNA, one strand shown
# T3 sequence: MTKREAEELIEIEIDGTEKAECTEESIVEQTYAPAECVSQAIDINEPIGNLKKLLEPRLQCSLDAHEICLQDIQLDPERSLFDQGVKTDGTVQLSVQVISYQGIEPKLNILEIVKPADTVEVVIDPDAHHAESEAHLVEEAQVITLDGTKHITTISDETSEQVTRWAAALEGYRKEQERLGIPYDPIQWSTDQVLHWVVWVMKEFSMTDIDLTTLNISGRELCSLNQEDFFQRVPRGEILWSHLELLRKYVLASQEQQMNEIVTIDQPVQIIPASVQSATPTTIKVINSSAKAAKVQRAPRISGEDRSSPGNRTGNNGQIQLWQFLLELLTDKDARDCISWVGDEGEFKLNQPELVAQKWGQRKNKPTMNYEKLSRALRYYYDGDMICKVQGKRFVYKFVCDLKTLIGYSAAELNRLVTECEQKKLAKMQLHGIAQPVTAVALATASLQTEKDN
# Procedure, shortened: as §1
# ERG = molecular target: T4, ERG (Homo sapiens, UniProt P11308 1-479); conditions: protein: recombinant; tags: N-terminal GST; dsDNA, one strand shown
# T4 sequence: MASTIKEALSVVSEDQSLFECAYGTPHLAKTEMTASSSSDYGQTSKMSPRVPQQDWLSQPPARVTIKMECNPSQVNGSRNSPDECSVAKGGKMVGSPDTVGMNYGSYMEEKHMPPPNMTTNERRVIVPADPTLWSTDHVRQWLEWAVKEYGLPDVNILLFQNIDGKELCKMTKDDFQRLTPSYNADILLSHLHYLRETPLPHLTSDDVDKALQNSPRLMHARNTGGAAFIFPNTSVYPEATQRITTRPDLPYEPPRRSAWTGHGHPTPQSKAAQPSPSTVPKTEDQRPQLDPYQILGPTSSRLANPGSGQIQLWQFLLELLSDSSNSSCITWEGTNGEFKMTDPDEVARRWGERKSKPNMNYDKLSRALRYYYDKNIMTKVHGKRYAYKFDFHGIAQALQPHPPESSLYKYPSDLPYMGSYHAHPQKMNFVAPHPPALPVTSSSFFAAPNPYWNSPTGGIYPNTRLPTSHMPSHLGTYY
# Procedure, shortened: as §1
# ELF1 = ELF1 (Homo sapiens, UniProt P32519 1-619); conditions: protein: recombinant; tags: N-terminal GST; dsDNA, one strand shown
# ELF1, sequence (P32519 whole entry): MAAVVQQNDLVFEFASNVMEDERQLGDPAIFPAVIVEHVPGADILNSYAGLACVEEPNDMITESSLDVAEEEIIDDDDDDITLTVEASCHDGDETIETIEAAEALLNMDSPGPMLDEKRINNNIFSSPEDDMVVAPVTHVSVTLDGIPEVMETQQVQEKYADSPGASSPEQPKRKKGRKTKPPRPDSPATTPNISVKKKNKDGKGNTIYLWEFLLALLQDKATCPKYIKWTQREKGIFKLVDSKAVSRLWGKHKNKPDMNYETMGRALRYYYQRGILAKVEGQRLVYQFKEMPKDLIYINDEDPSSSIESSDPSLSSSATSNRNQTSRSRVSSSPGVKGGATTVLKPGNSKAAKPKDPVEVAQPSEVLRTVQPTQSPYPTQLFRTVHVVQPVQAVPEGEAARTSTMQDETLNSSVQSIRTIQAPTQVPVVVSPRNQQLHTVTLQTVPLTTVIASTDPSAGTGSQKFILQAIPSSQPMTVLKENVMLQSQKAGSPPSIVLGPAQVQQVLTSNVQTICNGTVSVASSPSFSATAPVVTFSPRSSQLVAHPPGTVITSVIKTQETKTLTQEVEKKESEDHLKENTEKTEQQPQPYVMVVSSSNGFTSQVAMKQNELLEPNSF
# Procedure, shortened: as §1
# EHF = molecular target: T5, EHF (Homo sapiens, UniProt Q9NZC4 1-300); conditions: protein: recombinant; tags: N-terminal GST; dsDNA, one strand shown
# T5 sequence: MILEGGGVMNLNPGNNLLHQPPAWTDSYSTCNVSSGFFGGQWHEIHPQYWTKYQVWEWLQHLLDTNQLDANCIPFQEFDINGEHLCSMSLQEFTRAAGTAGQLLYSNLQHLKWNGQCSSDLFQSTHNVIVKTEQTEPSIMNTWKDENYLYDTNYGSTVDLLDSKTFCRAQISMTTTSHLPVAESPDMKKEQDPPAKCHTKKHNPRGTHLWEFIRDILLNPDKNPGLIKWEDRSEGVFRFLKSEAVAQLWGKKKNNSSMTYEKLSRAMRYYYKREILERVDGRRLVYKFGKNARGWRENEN
# Procedure, shortened: as §1
# SPI1 = SPI1 (Homo sapiens, UniProt P17947 1-270); conditions: protein: recombinant; tags: N-terminal GST; dsDNA, one strand shown
# Procedure, shortened: as §1
# SPIB = SPIB (Homo sapiens, UniProt Q01892 1-262); conditions: protein: recombinant; tags: N-terminal GST; dsDNA, one strand shown
# SPIB, sequence (Q01892 whole entry): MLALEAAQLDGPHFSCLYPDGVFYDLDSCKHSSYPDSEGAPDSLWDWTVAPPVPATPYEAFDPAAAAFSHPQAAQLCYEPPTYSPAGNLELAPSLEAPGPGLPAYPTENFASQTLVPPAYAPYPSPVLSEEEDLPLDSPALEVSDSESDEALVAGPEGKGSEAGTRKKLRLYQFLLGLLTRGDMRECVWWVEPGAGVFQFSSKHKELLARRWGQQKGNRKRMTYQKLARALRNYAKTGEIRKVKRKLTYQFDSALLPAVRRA
# Procedure, shortened: as §1
# ELK3 = molecular target: T6, ELK3 (Homo sapiens, UniProt P41970 1-407); conditions: protein: recombinant; tags: N-terminal GST; dsDNA, one strand shown
# T6 sequence: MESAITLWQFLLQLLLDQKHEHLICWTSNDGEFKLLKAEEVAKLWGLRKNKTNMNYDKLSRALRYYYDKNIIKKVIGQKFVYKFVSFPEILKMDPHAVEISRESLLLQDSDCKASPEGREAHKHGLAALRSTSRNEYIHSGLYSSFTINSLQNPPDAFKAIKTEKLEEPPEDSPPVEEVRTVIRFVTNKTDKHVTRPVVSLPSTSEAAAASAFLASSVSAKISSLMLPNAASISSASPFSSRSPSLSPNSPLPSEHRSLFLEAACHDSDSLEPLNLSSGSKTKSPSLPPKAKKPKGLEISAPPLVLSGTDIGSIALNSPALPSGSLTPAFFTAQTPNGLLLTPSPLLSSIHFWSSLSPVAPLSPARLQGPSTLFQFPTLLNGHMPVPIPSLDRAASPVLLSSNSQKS
# Procedure, shortened: as §1
# FEV = molecular target: T7, FEV (Homo sapiens, UniProt Q99581 1-238); conditions: protein: recombinant; tags: N-terminal GST; dsDNA, one strand shown
# T7 sequence: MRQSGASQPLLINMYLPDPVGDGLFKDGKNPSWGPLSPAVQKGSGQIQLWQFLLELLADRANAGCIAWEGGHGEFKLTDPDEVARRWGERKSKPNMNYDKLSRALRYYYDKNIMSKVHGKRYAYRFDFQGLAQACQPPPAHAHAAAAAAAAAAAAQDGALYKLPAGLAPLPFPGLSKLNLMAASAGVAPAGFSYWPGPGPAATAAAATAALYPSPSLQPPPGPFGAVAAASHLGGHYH
# Procedure, shortened: as §1
# ETV5 = ETV5 (Homo sapiens, UniProt P41161 1-510); conditions: protein: recombinant; tags: N-terminal GST; dsDNA, one strand shown
# ETV5, sequence (P41161 whole entry): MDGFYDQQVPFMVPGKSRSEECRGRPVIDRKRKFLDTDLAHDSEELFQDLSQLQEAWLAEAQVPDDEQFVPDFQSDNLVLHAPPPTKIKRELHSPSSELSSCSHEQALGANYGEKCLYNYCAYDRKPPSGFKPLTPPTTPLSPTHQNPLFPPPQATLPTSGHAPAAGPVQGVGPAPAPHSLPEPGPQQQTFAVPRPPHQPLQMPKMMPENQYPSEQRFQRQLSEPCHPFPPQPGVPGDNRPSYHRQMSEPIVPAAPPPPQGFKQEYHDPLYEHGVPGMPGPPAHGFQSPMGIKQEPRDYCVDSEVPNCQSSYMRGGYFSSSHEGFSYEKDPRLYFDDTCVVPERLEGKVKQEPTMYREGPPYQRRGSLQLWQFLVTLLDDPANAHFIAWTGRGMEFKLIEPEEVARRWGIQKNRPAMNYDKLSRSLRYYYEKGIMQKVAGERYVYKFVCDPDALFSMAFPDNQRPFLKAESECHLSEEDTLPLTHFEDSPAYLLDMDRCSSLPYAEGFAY
# Procedure, shortened: as §1
# HSF1 = HSF1 (Homo sapiens, UniProt Q00613 1-529); conditions: protein: recombinant; tags: N-terminal GST; chain copies: 3; dsDNA, one strand shown
# HSF1, sequence (Q00613 whole entry): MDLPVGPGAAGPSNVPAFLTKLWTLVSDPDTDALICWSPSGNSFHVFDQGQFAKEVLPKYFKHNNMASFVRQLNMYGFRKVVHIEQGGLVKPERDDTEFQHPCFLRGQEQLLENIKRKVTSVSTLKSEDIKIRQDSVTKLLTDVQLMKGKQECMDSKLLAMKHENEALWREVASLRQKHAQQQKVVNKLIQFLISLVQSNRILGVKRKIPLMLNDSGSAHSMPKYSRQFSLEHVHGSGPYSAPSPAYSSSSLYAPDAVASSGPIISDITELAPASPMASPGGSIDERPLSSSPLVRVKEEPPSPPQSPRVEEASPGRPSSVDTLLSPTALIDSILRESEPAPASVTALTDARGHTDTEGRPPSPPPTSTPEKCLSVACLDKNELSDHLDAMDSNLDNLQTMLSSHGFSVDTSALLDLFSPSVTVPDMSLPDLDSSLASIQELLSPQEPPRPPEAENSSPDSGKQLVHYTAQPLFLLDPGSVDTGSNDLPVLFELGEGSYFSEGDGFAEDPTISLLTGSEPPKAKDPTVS
# Procedure, shortened: as §1
# SPIC = molecular target: T8, SPIC (Homo sapiens, UniProt Q8N5J4 1-248); conditions: protein: recombinant; tags: N-terminal GST; dsDNA, one strand shown
# T8 sequence: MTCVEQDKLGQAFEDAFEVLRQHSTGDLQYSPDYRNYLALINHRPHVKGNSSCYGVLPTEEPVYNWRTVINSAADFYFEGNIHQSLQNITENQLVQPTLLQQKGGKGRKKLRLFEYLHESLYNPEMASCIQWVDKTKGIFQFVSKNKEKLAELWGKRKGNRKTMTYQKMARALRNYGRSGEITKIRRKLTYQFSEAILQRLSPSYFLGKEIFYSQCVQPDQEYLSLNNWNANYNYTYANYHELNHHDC
# Procedure, shortened: as §1
# ELF4 = ELF4 (Homo sapiens, UniProt Q99607 1-663); conditions: protein: recombinant; tags: N-terminal GST; dsDNA, one strand shown
# ELF4, sequence (Q99607 whole entry): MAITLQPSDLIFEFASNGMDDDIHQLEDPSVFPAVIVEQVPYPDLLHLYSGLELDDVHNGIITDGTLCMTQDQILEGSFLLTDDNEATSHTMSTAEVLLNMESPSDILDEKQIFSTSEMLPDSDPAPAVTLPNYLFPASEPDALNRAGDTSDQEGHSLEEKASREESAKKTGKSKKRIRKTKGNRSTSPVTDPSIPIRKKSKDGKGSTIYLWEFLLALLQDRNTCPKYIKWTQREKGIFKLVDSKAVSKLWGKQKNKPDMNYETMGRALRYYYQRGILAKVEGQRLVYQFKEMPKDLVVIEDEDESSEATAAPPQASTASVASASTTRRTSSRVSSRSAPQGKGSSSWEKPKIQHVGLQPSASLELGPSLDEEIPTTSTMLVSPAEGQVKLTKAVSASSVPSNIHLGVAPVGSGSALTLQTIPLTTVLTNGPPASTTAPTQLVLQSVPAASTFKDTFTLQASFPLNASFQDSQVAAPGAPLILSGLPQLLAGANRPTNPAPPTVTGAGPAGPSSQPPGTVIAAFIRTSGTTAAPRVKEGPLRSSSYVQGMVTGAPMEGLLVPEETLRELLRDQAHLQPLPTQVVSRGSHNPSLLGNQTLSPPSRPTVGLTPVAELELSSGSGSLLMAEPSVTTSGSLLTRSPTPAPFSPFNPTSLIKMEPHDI
# Procedure, shortened: as §1
# ELK4 = molecular target: T9, ELK4 (Homo sapiens, UniProt P28324-2 1-405); conditions: protein: recombinant; tags: N-terminal GST; dsDNA, one strand shown
# T9 sequence: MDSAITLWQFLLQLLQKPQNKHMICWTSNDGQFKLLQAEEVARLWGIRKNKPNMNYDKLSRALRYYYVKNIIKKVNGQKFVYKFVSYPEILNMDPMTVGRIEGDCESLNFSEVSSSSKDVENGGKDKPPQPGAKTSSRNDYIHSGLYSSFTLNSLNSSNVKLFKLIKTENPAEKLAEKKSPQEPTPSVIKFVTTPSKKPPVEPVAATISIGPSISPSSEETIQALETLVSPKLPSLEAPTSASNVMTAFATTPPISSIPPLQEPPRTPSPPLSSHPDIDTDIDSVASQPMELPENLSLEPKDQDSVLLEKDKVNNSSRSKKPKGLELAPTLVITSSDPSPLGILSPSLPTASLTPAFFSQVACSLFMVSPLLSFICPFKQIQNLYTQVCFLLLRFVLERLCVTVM
# Procedure, shortened: as §1
# ETV2 = molecular target: T10, ETV2 (Homo sapiens, UniProt O00321 1-342); conditions: protein: recombinant; tags: N-terminal GST; dsDNA, one strand shown
# T10 sequence: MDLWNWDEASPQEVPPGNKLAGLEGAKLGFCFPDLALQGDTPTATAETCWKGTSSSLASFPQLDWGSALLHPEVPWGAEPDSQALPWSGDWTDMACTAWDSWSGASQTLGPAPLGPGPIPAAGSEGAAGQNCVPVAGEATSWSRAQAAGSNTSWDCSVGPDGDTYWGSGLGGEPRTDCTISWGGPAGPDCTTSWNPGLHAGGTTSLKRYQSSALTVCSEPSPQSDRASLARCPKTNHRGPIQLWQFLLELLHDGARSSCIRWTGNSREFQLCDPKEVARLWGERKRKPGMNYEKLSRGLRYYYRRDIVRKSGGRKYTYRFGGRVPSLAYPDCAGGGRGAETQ
# Procedure, shortened: as §1
# ELF3 = molecular target: T11, ELF3 (Homo sapiens, UniProt P78545 1-371); conditions: protein: recombinant; tags: N-terminal GST; dsDNA, one strand shown
# T11 sequence: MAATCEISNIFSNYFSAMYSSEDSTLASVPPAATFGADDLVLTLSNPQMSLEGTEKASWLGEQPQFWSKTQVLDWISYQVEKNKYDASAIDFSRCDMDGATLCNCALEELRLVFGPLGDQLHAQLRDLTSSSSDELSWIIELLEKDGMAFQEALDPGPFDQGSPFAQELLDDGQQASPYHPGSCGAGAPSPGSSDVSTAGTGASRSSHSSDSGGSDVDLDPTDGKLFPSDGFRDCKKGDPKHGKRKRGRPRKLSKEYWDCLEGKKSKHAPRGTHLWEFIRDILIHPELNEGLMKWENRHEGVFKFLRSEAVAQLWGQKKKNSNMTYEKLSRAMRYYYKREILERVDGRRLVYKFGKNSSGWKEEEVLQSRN
# Procedure, shortened: as §1
# CRX = CRX (Homo sapiens, UniProt O43186 1-299); conditions: protein: recombinant; tags: N-terminal GST; dsDNA, one strand shown
# CRX, sequence (O43186 whole entry): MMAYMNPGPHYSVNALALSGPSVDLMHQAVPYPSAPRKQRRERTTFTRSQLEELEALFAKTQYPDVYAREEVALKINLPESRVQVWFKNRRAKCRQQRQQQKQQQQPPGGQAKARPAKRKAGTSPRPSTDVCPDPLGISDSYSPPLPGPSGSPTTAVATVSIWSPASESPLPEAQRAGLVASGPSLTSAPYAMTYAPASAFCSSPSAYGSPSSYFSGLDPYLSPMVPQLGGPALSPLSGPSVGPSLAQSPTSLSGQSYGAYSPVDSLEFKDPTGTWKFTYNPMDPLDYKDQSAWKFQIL
# Procedure, shortened: as §1
# ETV1 = ETV1 (Homo sapiens, UniProt P50549 1-477); conditions: protein: recombinant; tags: N-terminal GST; dsDNA, one strand shown
# ETV1, sequence (P50549 whole entry): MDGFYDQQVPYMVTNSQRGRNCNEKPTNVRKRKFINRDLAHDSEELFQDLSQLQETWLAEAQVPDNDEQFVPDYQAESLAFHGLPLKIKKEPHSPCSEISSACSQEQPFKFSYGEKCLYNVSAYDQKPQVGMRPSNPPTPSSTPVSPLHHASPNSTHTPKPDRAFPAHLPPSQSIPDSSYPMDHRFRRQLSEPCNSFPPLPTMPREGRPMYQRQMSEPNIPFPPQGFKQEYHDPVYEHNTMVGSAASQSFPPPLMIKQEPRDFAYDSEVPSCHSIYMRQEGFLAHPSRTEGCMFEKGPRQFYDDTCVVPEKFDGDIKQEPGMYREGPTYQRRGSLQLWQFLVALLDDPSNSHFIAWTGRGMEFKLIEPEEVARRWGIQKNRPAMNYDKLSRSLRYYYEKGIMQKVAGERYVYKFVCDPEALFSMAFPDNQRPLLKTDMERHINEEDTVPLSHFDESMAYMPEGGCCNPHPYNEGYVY
# Procedure, shortened: as §1
sequence,measurement,setting,value
CAATTC,binding signal,FLI1,"1.33 fold enrichment (6-mer frequency, TF over GST control)"
same,binding signal,ELK1,"1.27 fold enrichment (6-mer frequency, TF over GST control)"
same,binding signal,GABPA,"1.19 fold enrichment (6-mer frequency, TF over GST control)"
same,binding signal,ERG,"1.29 fold enrichment (6-mer frequency, TF over GST control)"
same,binding signal,ELF1,"1.25 fold enrichment (6-mer frequency, TF over GST control)"
same,binding signal,EHF,"1.24 fold enrichment (6-mer frequency, TF over GST control)"
same,binding signal,SPI1,"1.24 fold enrichment (6-mer frequency, TF over GST control)"
same,binding signal,SPIB,"1.44 fold enrichment (6-mer frequency, TF over GST control)"
same,binding signal,ELK3,"1.2 fold enrichment (6-mer frequency, TF over GST control)"
same,binding signal,FEV,"1.24 fold enrichment (6-mer frequency, TF over GST control)"
same,binding signal,ETV5,"1.37 fold enrichment (6-mer frequency, TF over GST control)"
same,binding signal,HSF1,"1.19 fold enrichment (6-mer frequency, TF over GST control)"
same,binding signal,SPIC,"1.16 fold enrichment (6-mer frequency, TF over GST control)"
same,binding signal,ELF4,"1.31 fold enrichment (6-mer frequency, TF over GST control)"
same,binding signal,ELK4,"1.25 fold enrichment (6-mer frequency, TF over GST control)"
same,binding signal,ETV2,"1.39 fold enrichment (6-mer frequency, TF over GST control)"
same,binding signal,ELF3,"1.34 fold enrichment (6-mer frequency, TF over GST control)"
same,binding signal,CRX,"1.07 fold enrichment (6-mer frequency, TF over GST control)"
same,binding signal,ETV1,"1.21 fold enrichment (6-mer frequency, TF over GST control)"
